This note sets out measurements from PubChem BioAssay.

The structures appear in SMILES notation. Several values for one entry are separate records, joined by “and”; a condition that tells them apart may be missing. Identical values can stand only once. Activity calls are given as the source filed them.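 The calls were made as follows, unless noted: active = inhibition at or above 50% relative to wild type and mutant plate controls; inactive = inhibition below 50%.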

The nature of assay [1]: inhibitors of E-selectin induction by TNFa, primary screen, imaging, HUVEC, immunofluorescence, MLSMR starter and 10KST1 sets (AID 487;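 active = visually confirmed hit in the image check and inhibition above 20%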;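 as to inhibition: signal is fraction of cell area covered by stained E-selectin grains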;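 as to nuclei count: 100% = median nuclei count of all wells on the same plate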). The following applies: HUVEC TNFalpha-induced E-selectin immunofluorescence imaging, at 2 µM; inhibition: stronger effect = higher value; nuclei count: measured here: cell number, toxicity.
The nature of assay [2]: DUSP6 inhibitors restoring Erk phosphorylation by chemical complementation, primary imaging in DUSP6-transfected HeLa (AID 609;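 active = compounds giving at least 50% inhibition in the cell-based MKP-3 phosphatase rescue imaging test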;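 as to inhibition: phospho-Erk level distribution per well compared with pooled transfected vehicle control wells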). The note with it: HeLa MKP-3 transfected, phospho-Erk imaging KS statistic, at 10 µM, cells stimulated with TPA for 15 min.
The target of assay [3] is Dual specificity protein phosphatase 6 (Homo sapiens) (UniProt Q16828). The assay is described as above. The following applies: HeLa MKP-3 transfected, phospho-Erk imaging KS statistic; at 10 µM; stronger effect = higher value; cells stimulated with TPA for 15 min.
For assay [4], the target named is Voltage-gated potassium channel subunit beta-2 (Rattus norvegicus) (UniProt P62483). Nature of the assay: KvBeta enzyme negative modulators, primary screen, biochemical, NADPH fluorescence (AID 622;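 active = fluorescence slope higher than the sample average by over 3 SD, cut at about -0.22 in these data, passing the limit was not always enough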;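 also: slope of raw intensity against log time taken from 70 to 1610 s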). The note with it: recombinant KvBeta, 4-cyanobenzaldehyde reduction, at 10 µM, stronger effect = higher value.
Assay [5] shares this target. Nature of the assay: KvBeta positive modulators, primary screen, biochemical, NADPH fluorescence (AID 623;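 active = NADPH fluorescence slope more negative than the mean of all samples by about 3 SD, 99.7% confidence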;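 also: fluorescence intensity change per second fitted from 20 to 320 s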). The following applies: Recombinant KvBeta, NADPH fluorescence decrease slope, 10 min; at 10 µM; stronger effect = lower value.
The target in assay [6] is Alpha-2C adrenergic receptor (Homo sapiens) (UniProt P18825). Description: modulators of alpha2C/GIRK thallium flux, primary screen, cell-based, HEK293 alpha2C/GIRK1/2 (AID 624;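 active = fluorescence slope after compound addition differing from the mean of all screened samples at 99.7% confidence, in either direction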;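 also: slope of fluorescence ratio to pre-addition baseline per second over 15 to 24 s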). The note with it: thallium flux BTC fluorescence, at 10 µM, actives lie on both sides.
Assay [7] can be described thus: inhibitors of larval lipid processing in zebrafish, primary screen, whole organism, PED6 fluorescence, gall bladder and intestine (AID 686;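 active = a full or partial loss of lipid-probe fluorescence in the fish gall bladder, intestine or both, judged by eye; inactive = no fluorescence loss, or compound toxic to the fish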;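 also: larvae 5 to 7 days old with five fish per well; signal comes from phospholipase A2 cleavage of quenched PED6 carried via bile; overnight exposure to compound and PED6 before scoring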). The following applies: Zebrafish larvae PED6 lipid processing, fluorescence scoring; screened at 20 µM (by protocol).
Assay [8] in a line: inhibitors of Chlamydomonas gravitaxis, primary screen, whole organism, Chlamydomonas reinhardtii, WT vs cilia-less mutant, absorbance, 96-well (AID 463189).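 Also: 0% = wild type cc124 cells in DMSO and 100% = ciliumless bld1 mutant cells.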 The note with it: OD600 absorbance, 2 days, at 10 µM, stronger effect = higher value.
Assay [9] in a line: inhibitors of mutant huntingtin aggregation, primary screen, imaging, exon1htt(103Q)mCFP cells, high-content imaging (AID 483;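 active = visual image review flags a hit and inhibition of aggregation exceeds 20%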;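 also: compound exposure lasted 3 days before fixation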;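 as to nuclei count: percent of the per-plate median nuclei count of sample wells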). The following applies: exon1htt(103Q)mCFP cell line, aggregate imaging, at 2 µM; inhibition of aggregation: stronger effect = higher value; nuclei count: measured here: cell count, toxicity.
Assay [10] deals with Muscarinic acetylcholine receptor M4 (Homo sapiens) (UniProt P08173). Nature of the assay: compounds altering M4/GIRK thallium flux, either direction, primary screen, M4 allosteric agonist project, cell-based, HEK293 M4/GIRK, BTC-AM (AID 625;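 active = fluorescence slope after compound addition differing from the mean of all tested samples at 99.7% confidence, mostly higher but some lower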;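 also: thallium influx through GIRK channels coupled to M4 in HEK293 cells with BTC-AM dye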). The note with it: at 10 µM, actives lie on both sides.
The nature of assay [11]: inhibitors of Sendai virus-induced IRF3 signaling, primary screen, TLR/RLR signaling modifier project, cell-based, Sendai virus stimulus, luciferase, 10K MLSCN set (AID 602276;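 active = inhibition at or above 50% at 10 µM; inactive = inhibition below 50%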;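 also: firefly luciferase from ISG56 promoter only with Renilla not read in this screen; 0% = Sendai virus plus DMSO and 100% = medium plus DMSO without virus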). The note with it: HEK293 RL24 IRF3 luciferase reporter, at 10 µM, stronger effect = higher value.
The nature of assay [12]: inhibitors of poly I:C-induced TLR3 signaling, primary screen, cell-based, poly I:C stimulus, luciferase, 10K MLSCN set (AID 602277;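 active = inhibition of the reporter signal at or above 50%; inactive = inhibition below 50%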). The following applies: HEK293-TLR3 RL24 IRF3 luciferase reporter, at 10 µM, stronger effect = higher value. (In general: In a reporter assay the amount or activity of a reporter protein is the signal.)
[13] abbreviates: measured here: cell density z-score.
The mark [14] stands for this setting: measured here: nuclear c-Myc green intensity z-score.
Where [15] appears, read: measured here: nuclear pErk red intensity z-score, stronger effect = higher value.

Alpha-2C adrenergic receptor (Homo sapiens), sequence (P18825 whole entry, looked up): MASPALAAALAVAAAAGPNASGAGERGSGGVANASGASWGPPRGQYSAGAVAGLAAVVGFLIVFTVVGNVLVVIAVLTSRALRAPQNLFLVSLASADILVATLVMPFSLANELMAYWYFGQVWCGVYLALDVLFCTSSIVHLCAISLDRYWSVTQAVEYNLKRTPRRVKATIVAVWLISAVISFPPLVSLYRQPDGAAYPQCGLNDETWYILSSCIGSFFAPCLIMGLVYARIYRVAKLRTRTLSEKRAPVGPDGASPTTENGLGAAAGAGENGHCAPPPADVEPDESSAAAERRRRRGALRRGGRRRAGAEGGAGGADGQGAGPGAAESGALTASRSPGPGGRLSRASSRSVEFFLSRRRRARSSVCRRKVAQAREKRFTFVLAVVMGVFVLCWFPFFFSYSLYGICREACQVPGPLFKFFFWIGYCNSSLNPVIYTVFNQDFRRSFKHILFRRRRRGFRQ
Voltage-gated potassium channel subunit beta-2 (Rattus norvegicus), sequence (P62483 whole entry, looked up): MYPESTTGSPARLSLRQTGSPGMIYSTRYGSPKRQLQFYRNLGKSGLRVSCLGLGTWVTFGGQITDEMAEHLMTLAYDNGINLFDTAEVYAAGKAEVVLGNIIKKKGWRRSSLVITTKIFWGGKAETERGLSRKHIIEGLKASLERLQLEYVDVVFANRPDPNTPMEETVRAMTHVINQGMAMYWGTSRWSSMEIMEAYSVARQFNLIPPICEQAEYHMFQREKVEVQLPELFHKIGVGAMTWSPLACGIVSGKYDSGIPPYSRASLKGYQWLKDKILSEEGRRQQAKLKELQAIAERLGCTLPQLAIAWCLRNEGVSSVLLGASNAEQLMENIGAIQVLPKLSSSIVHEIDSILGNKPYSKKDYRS
Dual specificity protein phosphatase 6 (Homo sapiens), sequence (Q16828 whole entry, looked up): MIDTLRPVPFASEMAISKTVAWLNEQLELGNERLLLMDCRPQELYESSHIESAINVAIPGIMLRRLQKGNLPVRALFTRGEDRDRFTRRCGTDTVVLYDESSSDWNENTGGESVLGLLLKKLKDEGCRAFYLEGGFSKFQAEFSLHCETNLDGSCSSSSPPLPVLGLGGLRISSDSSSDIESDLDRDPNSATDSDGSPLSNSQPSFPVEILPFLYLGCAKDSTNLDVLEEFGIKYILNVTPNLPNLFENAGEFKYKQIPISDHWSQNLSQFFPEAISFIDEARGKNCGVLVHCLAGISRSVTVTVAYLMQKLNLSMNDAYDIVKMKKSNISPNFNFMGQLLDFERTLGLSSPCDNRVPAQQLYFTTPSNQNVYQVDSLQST
Muscarinic acetylcholine receptor M4 (Homo sapiens), sequence (P08173 whole entry, looked up): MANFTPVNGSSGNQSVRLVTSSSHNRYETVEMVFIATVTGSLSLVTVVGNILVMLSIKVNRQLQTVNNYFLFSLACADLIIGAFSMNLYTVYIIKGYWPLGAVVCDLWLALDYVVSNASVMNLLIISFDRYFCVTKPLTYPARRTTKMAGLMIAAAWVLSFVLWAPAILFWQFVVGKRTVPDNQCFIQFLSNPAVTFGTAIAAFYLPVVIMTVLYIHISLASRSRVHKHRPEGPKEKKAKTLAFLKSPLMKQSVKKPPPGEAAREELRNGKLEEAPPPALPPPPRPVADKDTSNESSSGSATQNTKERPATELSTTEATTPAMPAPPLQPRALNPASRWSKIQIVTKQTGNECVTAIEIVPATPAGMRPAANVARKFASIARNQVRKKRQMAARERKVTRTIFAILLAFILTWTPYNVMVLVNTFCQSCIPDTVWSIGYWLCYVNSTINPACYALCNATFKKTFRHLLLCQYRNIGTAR

By inhibition is commonly meant the drop in the measured response relative to a control, in per cent. On to `COc1ccc(OCC(=O)OCCN(C)C)cc1`, for which the results for the inhibition in assay [1], in assay [3] and in [8] were -159% (inactive), -10.6% (inactive) and 6.76% (inactive), respectively. Besides, the nuclei count in [1] was 170%. Besides, the results for the z-score in assay [2] (setting [13]), in assay [2] (setting [14]) and in [2] (setting [15]) were -1.95, -1.2 and -0.272, respectively. Further, the fluorescence slope in assay [4] is -0.383 (inactive). Also, in assay [5], the NADPH fluorescence slope was -2.2e-05 (inactive). Moreover, the slope in [6] is 0.00493 (inactive). In addition, the call in [7] was inactive.
For `C1CNCCNCCCNCCNC1`, in [9], the inhibition of aggregation is 19.7% (inactive) and the nuclei count was 100%. For the same compound, the fluorescence slope in [4] was -0.454 (inactive). The NADPH fluorescence slope in assay [5] is -6.6e-05 (inactive). Also, in assay [7], the call was inactive. For the same compound, in assay [8], the inhibition is -15.9% (inactive).
In the case of `CC(=O)Oc1oc(-c2ccccc2)nc1/C=N/c1ccccn1`, the inhibition in assay [1] is -20.4% (inactive); in assay [3] it was 7.48% (inactive); in assay [8], -3.91% (inactive). The compound also had a nuclei count in assay [1] of 147%. Also, the z-score was -0.443 in [2] (setting [13]), 1.34 in assay [2] (setting [14]) and 0.905 in assay [2] (setting [15]). For the same compound, the fluorescence slope in assay [4] is -0.383 (inactive); in assay [10], 0.00577 (inactive). In addition, the NADPH fluorescence slope in assay [5] was -5.8e-05 (inactive). In addition, in assay [7], the call was inactive.
`O=C(c1ccc(N2C(=O)C3CC=C(Cl)CC3C2=O)cc1)N1CCCCC1` (stereo not given): the values for the inhibition in [1], in assay [3] and in assay [8] were -148% (inactive), 15.1% (inactive) and -0.983% (inactive), respectively. This compound gave a nuclei count in assay [1] of 163%. For the same compound, the figures for the z-score in [2] (setting [13]), in assay [2] (setting [14]) and in assay [2] (setting [15]) were 0.548, -0.00489 and -2.02, respectively. The fluorescence slope in assay [4] was -0.379 (inactive); in assay [10], 0.00666 (inactive). Also, the NADPH fluorescence slope in assay [5] was -2.5e-05 (inactive). In addition, the compound was classed as inactive in assay [7].
Turning to `Nc1nc2c(ncn2COCCO)c(=O)[nH]1`, the inhibition was -45.2% (inactive) in assay [1]; 3.45% (inactive) in assay [3]; -9.79% (inactive) and -10% (inactive) in [8]; -1.97% (inactive) in [11]; 26.2% (inactive) in assay [12]. In assay [1], this compound had a nuclei count of 98.5%. Also, the results for the z-score in assay [2] (setting [13]), in [2] (setting [14]) and in assay [2] (setting [15]) were -1.3, 0.247 and -1.02, respectively. For the same compound, the fluorescence slope in assay [4] was -0.446 (inactive). In addition, in [5], the NADPH fluorescence slope is -8.2e-06 (inactive). Moreover, the slope in assay [6] was 0.00457 (inactive). In addition, the compound was called inactive in assay [7].
`COc1ccc(OC)c(N=C(C)C2=C(O)COC2=O)c1`: the inhibition in assay [1] is -20.1% (inactive); in assay [3] it was -0.159% (inactive); in assay [8], -11.6% (inactive). In assay [1], this compound displayed a nuclei count of 104%. In addition, the z-score in assay [2] (setting [13]) is -1.31; in [2] (setting [14]) it was 0.523; in assay [2] (setting [15]), 0.389. In addition, the fluorescence slope in [4] was -0.404 (inactive); in assay [10], 0.00554 (inactive). The NADPH fluorescence slope in assay [5] was 6.7e-06 (inactive). Besides, the outcome in assay [7] was “inactive; toxic”.
Consider `CCOC(=O)C(Oc1ccc(=O)[nH]n1)C(C)=O` (stereo not given), for which the inhibition in assay [1] was -70.7% (inactive); in assay [3] it was 22.7% (inactive); in assay [8], -3.15% (inactive). Also, the nuclei count in assay [1] is 105%. The z-score in assay [2] (setting [13]) was -0.778; in assay [2] (setting [14]), 0.196; in assay [2] (setting [15]), -1.16. Further, the results for the fluorescence slope in assay [4] and in [10] were -0.398 (inactive) and 0.00606 (inactive), respectively. Besides, the NADPH fluorescence slope in assay [5] was -7.7e-06 (inactive). The outcome in assay [7] was inactive.
As for `Cc1nnc(NS(=O)(=O)c2ccc(N)cc2)s1`, the inhibition in assay [1] is -81.2% (inactive); in [3], 19% (inactive); in [8] it was -0.666% (inactive); in assay [11], -4.22% (inactive); in assay [12], -8.79% (inactive). This compound came in with a nuclei count in [1] of 125%. The z-score in [2] (setting [13]) is 0.0804; in assay [2] (setting [14]) it was 0.446; in [2] (setting [15]) it was 0.118. Besides, the fluorescence slope in assay [4] is -0.526 (inactive). Besides, in assay [5], the NADPH fluorescence slope is -3.2e-05 (inactive). In addition, in [6], the slope was 0.00418 (inactive). For the same compound, in [7], the compound was classed as inactive.
Take `CC[C@H]1CN2CCc3cc(OC)c(OC)cc3[C@@H]2C[C@@H]1C[C@H]1NCCc2cc(OC)c(OC)cc21`: the inhibition in assay [1] was 103% (active); in [3], 11.3% (inactive); in assay [8], 69.7% (active) and 130% (active); in assay [11] it was -28.7% (inactive); in [12], 103% (active). The compound also displayed a nuclei count in [1] of 103%. Further, the z-score in assay [2] (setting [13]) is 0.501; in [2] (setting [14]), -0.649; in assay [2] (setting [15]) it was 0.619. Besides, the fluorescence slope in assay [4] was -0.553 (inactive). For the same compound, the NADPH fluorescence slope in assay [5] was -3.6e-05 (inactive). The slope in assay [6] is 0.00425 (inactive). The outcome in assay [7] was inactive.
